Assay [1] is described as follows: signal quenchers or enhancers, Cy5 substrate/SSB – biochemical, NIH Clinical Collection, E. coli SSB, artefact control for HCV NS3 helicase inhibitor project (AID 743268). The settings on record: Cy5-oligo bound E. coli SSB, fluorescence interference.
The subject of assay [2] is Hepatitis C virus NS3 helicase. The experiment in a line: blockers of NS3h binding to DNA – biochemical, fluorescence polarization, NIH Clinical Collection, primary screen (AID 743270). The settings on record: NS3 helicase binding to Cy5-dT15 DNA, stronger effect = higher value, concentration not given here.
Assay [3] has as its target Single-stranded DNA-binding protein (Escherichia coli (strain K12)) (UniProt P0AGE0). The experiment in a line: SSB-ssDNA binding inhibitors – biochemical, fluorescence polarization, NIH Clinical Collection, counter-screen for HCV NS3 helicase inhibitor project (AID 743271; in the data active means inhibition above about 28%). The conditions noted are these: E. coli SSB-DNA binding, stronger effect = higher value, concentration not given here. (Polarisation of emitted light reports the rotation of a fluorescent probe.)

The nature of assay [4]: compounds distorting NS3 helicase fluorescence signal – biochemical, NIH Clinical Collection, artefact control for HCV NS3 helicase inhibitor project (AID 743272).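 Further: HCV NS3 helicase with a Cy5 labelled single stranded DNA probe.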 The conditions noted are these: fluorescence interference counterscreen, HCV NS3 helicase assay; stronger effect = lower value. (A counterscreen serves to expose hits that act by an unwanted route or on another target.)
Assay [5] can be described thus: Wnt pathway potentiators raising nuclear beta-catenin – imaging, WNT3A-conditioned medium, mouse C2C12, NPC library, primary screen (AID 1117326; in the data active means nuclear beta-catenin stimulation mostly above about 4.2%, no sharp cut-off; inactive means mostly below about 10%). The settings on record: stronger effect = higher value.
Assay [6] can be described thus: stimulators of insulin release from INS-1E, primary screen, cell-based, 5 mM glucose, NPC library (AID 1117329;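 active means compound raises insulin release from rat beta cells at 5 mM glucose, no numeric limit stated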). The conditions noted are these: rat INS-1E insulin secretion, at 10 µM, stronger effect = higher value.
Assay [7] is described as follows: growth inhibition of GSK3B-pretreated HCT116 cells – cell-based, CellTiter-Glo, 0.2 to 20 µM (AID 1117336;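 active means compounds lowering colon cancer cell viability after pretreatment blocking the GSK3B kinase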). The conditions noted are these: HCT116 viability after GSK3B inhibitor, at 20 µM, stronger effect = higher value. In general terms: In ATP-based viability assays light output follows the ATP content of the culture.
A short description of assay [8]: inhibition of endothelial tube formation, primary screen, imaging, VEGF stimulated, CD31 staining, tube area, NPC library (AID 1117340;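 active means compound that reduces growth-factor-driven endothelial tube area in a mixed cell culture, no cutoff stated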). The conditions noted are these: VEGF-stimulated ADSC/ECFC co-culture, at 10 µM, stronger effect = higher value.
Assay [9] in a line: GLP1 release stimulators, primary, NCI-H716, NPC library (AID 1117341;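 active means compound raises GLP1 secretion from the human gut endocrine cells, with no numeric limit stated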). The settings on record: NCI-H716 cells, at 10 µM, stronger effect = higher value.
A short description of assay [10]: HCT116 colon cancer cell growth inhibition, primary screen, CellTiter-Glo luminescence, NPC library (AID 1117342;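 active means compounds that lower survival of HCT116 colon cancer cells in the luminescence readout, no numeric limit stated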). The settings on record: at 20 µM (top of the series).
Assay [11] is described as follows: reduced SW480 viability measured with CellTiter-Glo, NPC library, primary (AID 1117343;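 active means compounds that lower viability of the colon cancer cells in the luminescence readout, with no numeric limit stated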). The settings on record: CellTiter-Glo luminescence; at 20 µM (top of the series).
A short description of assay [12]: NPC library primary testing for decreased DLD-1 cell viability via CellTiter-Glo (AID 1117346;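 active means compounds that lower survival of DLD-1 colon cancer cells in the luminescence readout, no cutoff given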). The settings on record: DLD-1 viability, CellTiter-Glo luminescence; at 20 µM (top of the series).
Assay [13] has as its target 6-phosphogluconate dehydrogenase, decarboxylating (Homo sapiens) (UniProt P52209). The experiment in a line: inhibition of human phosphogluconate dehydrogenase – biochemical, recombinant enzyme, NADPH absorbance, primary screen (AID 1159550;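 active means at least 20% inhibition of 6-phosphogluconate dehydrogenase activity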). The conditions noted are these: recombinant 6PGD, NADPH absorbance 341 nm; at 10 µM; stronger effect = higher value.
Assay [14] can be described thus: MELAS cybrid and Rieske KO viability enhancers – cell-based, MELAS cybrids, Rieske KO mouse fibroblasts, CellTiter-Glo, primary screen (AID 1508586;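 active means mean z-score across replicates of 1.96 or higher in either the MELAS or the Rieske mutant cell line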;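 further: z relative to plate mean and SD of compound and empty wells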). The conditions noted are these: low glucose.
Assay [15] addresses NAD(+) hydrolase SARM1 (Homo sapiens) (UniProt Q6SZW1). The experiment in a line: blocking NAD cleavage by SARM1 SAM-TIR – cell lysate, NAD-Glo luminescence (AID 1508614;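 active means compound whose remaining NAD level is above about 45 nM, limit read from the data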). The conditions noted are these: SAM-TIR HEK293T lysate NADase, at 1 µM, stronger effect = higher value.
For assay [16], the target named is Mitogen-activated protein kinase 7 (Homo sapiens) (UniProt Q13164). The experiment in a line: Gal4-ERK5 driven luciferase induction – cell-based, HTS, primary screen (AID 1508626;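 active means luciferase signal above three times the same-plate solvent-only control wells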;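 further: luciferase driven by Gal4-ERK5 fusion binding five Gal4 sites before minimal TATA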). The settings on record: HeLa Gal4-ERK5 transactivation, 18 h, at 5 µM, stronger effect = higher value.
Mitogen-activated protein kinase 7 (Homo sapiens), sequence (Q13164 whole entry, looked up, the tested form may be a part): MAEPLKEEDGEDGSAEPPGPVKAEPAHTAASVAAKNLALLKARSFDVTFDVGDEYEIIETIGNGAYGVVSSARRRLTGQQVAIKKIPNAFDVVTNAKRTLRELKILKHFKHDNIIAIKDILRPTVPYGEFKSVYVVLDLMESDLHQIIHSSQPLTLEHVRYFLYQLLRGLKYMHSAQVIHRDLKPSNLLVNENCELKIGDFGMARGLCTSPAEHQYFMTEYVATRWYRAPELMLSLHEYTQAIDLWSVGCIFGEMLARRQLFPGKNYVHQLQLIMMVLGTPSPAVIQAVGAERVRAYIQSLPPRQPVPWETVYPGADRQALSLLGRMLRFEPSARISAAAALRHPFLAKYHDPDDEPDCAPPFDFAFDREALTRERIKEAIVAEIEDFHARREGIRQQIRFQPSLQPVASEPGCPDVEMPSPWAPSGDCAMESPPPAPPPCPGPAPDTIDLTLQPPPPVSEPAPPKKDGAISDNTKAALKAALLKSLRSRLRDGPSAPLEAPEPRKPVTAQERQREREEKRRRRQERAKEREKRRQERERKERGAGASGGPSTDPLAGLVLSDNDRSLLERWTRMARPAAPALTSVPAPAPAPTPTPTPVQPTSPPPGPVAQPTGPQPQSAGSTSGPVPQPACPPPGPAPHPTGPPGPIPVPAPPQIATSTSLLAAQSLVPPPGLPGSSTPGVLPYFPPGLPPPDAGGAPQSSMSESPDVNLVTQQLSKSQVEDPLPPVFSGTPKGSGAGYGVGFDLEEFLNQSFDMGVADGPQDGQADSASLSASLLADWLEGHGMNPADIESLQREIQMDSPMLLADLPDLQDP
In assay [17] the test system is F380Y. Put plainly: BK channel mutant inhibitors and activators – cell-based, U2OS BacMam, thallium flux, beta subunits, selectivity assay, profiling panel (AID 1259406;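 active means thallium flux through the channel raised or lowered by more than 3 SD from vehicle-only wells, actives on both sides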;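 further: initial slope of Thallos dye fluorescence rise after thallium is added; log ratio against the mean of 0.3% DMSO vehicle wells on the same plate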). The settings on record: U2OS BacMam BK variants, at 30 µM.
Assay [18] in a line: P. berghei load reduction in hepatocytes – cell-based, HepG2, luciferase luminescence, HepG2 viability, primary screen (AID 624349; in the data active means parasite load remaining mostly below about 12%, no sharp cut-off; inactive means mostly above about 10%;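 further: 100% = mean of DMSO negative control wells on the same plate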). The conditions noted are these: P. berghei liver stage in HepG2, luciferase luminescence, concentration not given here; parasite load remaining: stronger effect = lower value; viability: measured here: HepG2 viability without parasites.
Assay [19] is described as follows: viability loss with induced miR-34 in A549 – imaging, A549 dox-inducible miR-34, nuclei and caspase counts, primary screen (AID 1347080;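 active means compounds whose cell count with miR-34 switched on is under 0.7 times the count with it off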). The settings on record: A549 miR-34 inducible, Hoechst nuclei count, 48 h.
The mark [20] stands for this setting: MELAS cybrid survival, CellTiter-Glo 48 h, stronger effect = higher value.
Setting [21] is: Rieske KO mouse fibroblast survival, CellTiter-Glo 72 h.
Setting [22] is: stronger effect = lower value, cell number ratio, induced over uninduced.
[23] abbreviates: measured here: relative caspase fold change +Dox/-Dox.
[24] abbreviates: measured here: total cells with miR-34 induction, stronger effect = lower value.
The mark [25] stands for this setting: measured here: total cells without miR-34 induction.

“And” between values parts separate entries of the source, which are not always exact repeats. Equal values may be shown once. The source made the active and inactive calls. Unless noted, how the calls were made is not given here.

6-phosphogluconate dehydrogenase, decarboxylating (Homo sapiens), sequence (P52209 whole entry, looked up): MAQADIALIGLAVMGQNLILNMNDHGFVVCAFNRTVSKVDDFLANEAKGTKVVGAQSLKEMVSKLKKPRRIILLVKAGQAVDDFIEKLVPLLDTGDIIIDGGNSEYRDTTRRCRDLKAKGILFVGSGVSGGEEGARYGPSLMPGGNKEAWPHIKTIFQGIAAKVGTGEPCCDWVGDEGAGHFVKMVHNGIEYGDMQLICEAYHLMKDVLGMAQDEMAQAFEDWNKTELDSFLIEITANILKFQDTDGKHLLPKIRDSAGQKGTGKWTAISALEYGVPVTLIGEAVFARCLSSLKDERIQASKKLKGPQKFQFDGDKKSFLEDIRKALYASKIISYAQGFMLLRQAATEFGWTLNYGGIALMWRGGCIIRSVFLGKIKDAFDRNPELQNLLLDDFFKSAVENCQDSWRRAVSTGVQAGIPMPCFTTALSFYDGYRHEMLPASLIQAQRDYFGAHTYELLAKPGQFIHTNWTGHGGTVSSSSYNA
NAD(+) hydrolase SARM1 (Homo sapiens), sequence (Q6SZW1 whole entry, looked up, the tested form may be a part): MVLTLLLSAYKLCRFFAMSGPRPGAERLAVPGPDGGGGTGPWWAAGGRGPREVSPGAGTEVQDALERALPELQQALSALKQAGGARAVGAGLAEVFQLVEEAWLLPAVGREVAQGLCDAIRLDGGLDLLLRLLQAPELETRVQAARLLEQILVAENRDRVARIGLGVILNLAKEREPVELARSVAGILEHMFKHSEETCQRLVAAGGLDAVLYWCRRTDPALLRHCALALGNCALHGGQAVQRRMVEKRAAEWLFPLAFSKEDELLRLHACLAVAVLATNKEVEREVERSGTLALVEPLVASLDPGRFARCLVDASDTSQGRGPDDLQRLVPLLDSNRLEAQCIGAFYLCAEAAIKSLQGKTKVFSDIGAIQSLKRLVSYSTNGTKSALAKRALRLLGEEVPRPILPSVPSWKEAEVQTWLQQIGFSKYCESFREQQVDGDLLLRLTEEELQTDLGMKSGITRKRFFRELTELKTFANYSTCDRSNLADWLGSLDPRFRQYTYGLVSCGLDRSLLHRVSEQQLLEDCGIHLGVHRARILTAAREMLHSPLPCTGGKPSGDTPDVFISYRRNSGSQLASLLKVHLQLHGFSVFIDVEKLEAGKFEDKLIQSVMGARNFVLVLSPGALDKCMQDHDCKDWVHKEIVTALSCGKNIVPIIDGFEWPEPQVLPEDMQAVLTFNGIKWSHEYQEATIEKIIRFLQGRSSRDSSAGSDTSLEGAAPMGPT

As a reminder, the inhibition is the change of the read-out against control, counted positive when it falls. With `COc1ccc([C@@H]2Sc3ccccc3N(CCN(C)C)C(=O)[C@@H]2OC(C)=O)cc1`, the fluorescence ratio in assay [1] is 0.95 (inactive); in assay [4], 0.98 (inactive). The values for the inhibition in assay [2], in assay [3] and in assay [13] were -3.18% (inactive), -2.76% (inactive) and -12.8% (inactive), respectively. Also, the nuclear beta-catenin stimulation in assay [5] (at 10 µM) is 0.5% (inactive); in [5] (stimulation, at 2 µM), -0.4%. Moreover, the insulin secretion stimulation in assay [6] was 1.15% (inactive). The viability decrease in assay [7] was 17% (inactive). The tube area decrease in assay [8] was -3.8% (inactive). Further, in assay [9], the GLP1 secretion stimulation is 2.5% (inactive). The inhibition of viability in assay [10] was 32.9% (inactive). Also, the viability decrease (inhibition) in [11] is 47.4% (inactive); in [12] it was 32.3% (inactive). For the same compound, the z-score was 0.628 (inactive) and 0.162 (inactive) in assay [14] (setting [20]); -0.0359 and -0.282 in [14] (setting [21]). For the same compound, the remaining NAD in assay [15] was 10 nM (inactive). For the same compound, the luciferase signal in [16] is 68 AU (inactive). For the same compound, the log fold change Tl+ flux in [17] is 0.0589 (inactive).

The term viability denotes a read-out of living cells in per cent, often relative to untreated cells. For the compound `CN(C)CC/C=C1\c2ccccc2COc2ccccc21`, the parasite load remaining in assay [18] is 66.1% (inactive) and 36% (inactive) and 100% (inactive). In addition, the viability in [18] is 121% and 46.9% and 88.3%. Moreover, the values for the fluorescence ratio in assay [1] and in assay [4] were 0.98 (inactive) and 0.9 (inactive), respectively. The inhibition in assay [2] was -1.36% (inactive); in assay [3], 4.1% (inactive); in assay [13], 2.99% (inactive). For the same compound, the nuclear beta-catenin stimulation in assay [5] (at 10 µM) was -0.4% (inactive); in assay [5] (stimulation, at 2 µM), 0.3%. Also, the insulin secretion stimulation in assay [6] was -0.9% (inactive). For the same compound, the viability decrease in [7] was -44.3% (inactive). The tube area decrease in assay [8] was -0.9% (inactive). Further, in assay [9], the GLP1 secretion stimulation was 5.2% (inactive). For the same compound, the inhibition of viability in assay [10] is 12% (inactive). The viability decrease (inhibition) was 54.8% (active) in [11] and -3.7% (inactive) in [12]. The fold change in assay [19] (setting [22]) was 0.953 (inactive) and 0.908 (inactive) and 0.946 (inactive); in [19] (setting [23]) it was 1.39 and 2.7 and 1.08. The cell count in assay [19] (setting [24]) was 9160 and 8980 and 8750; in assay [19] (setting [25]) it was 9610 and 9880 and 9250. In addition, the z-score is 0.295 (inactive) in assay [14] (setting [20]) and 0.581 in assay [14] (setting [21]). Moreover, the remaining NAD in assay [15] was 10 nM (inactive). In addition, the luciferase signal in assay [16] is 96 AU (inactive). Further, the log fold change Tl+ flux in assay [17] is 0.0501 (inactive).

In the case of `Nc1nc2ncc(CNc3ccc(C(=O)N[C@@H](CCC(=O)O)C(=O)O)cc3)nc2c(=O)[nH]1`, the fluorescence ratio in [1] is 0.95 (inactive); in [4], 0.92 (inactive). Further, the inhibition is -2.27% (inactive) in assay [2], 11% (inactive) in assay [3] and -0.853% (inactive) in assay [13]. For the same compound, the nuclear beta-catenin stimulation was 0.8% (inactive) in assay [5] (at 10 µM) and 0.5% in assay [5] (stimulation, at 2 µM). The insulin secretion stimulation in assay [6] is 2.4% (inactive). Also, the viability decrease in assay [7] was -64.4% (inactive). In assay [8], the tube area decrease was 16.7% (inactive). The GLP1 secretion stimulation in assay [9] is -1.5% (inactive). Besides, in assay [10], the inhibition of viability is -2.33% (inactive). The results for the viability decrease (inhibition) in assay [11] and in assay [12] were 6.4% (inactive) and -8.5% (inactive), respectively. For the same compound, the fold change is 0.937 (inactive) and 0.906 (inactive) and 0.91 (inactive) in [19] (setting [22]); 1.68 and 0.997 and 3.41 in assay [19] (setting [23]). In addition, the cell count in [19] (setting [24]) is 10800 and 8990 and 11200; in assay [19] (setting [25]) it was 11600 and 9920 and 12300. Moreover, the figures for the z-score in assay [14] (setting [20]) and in assay [14] (setting [21]) were 0.332 (inactive) and -0.293, respectively. The remaining NAD in assay [15] was 10 nM (inactive). Further, the luciferase signal in [16] was 188 AU (inactive). The log fold change Tl+ flux in assay [17] is -0.0861 (inactive).

In the case of `Cn1c(=O)c2[nH]cnc2n(C)c1=O`, the figures for the inhibition in assay [2], in assay [3] and in [13] were 0.45% (inactive), -2.76% (inactive) and 4.58% (inactive), respectively. Also, the fluorescence ratio in assay [4] is 1 (inactive). The nuclear beta-catenin stimulation in [5] (at 10 µM) is 1.1% (inactive); in assay [5] (stimulation, at 2 µM), 0.3%. Moreover, the insulin secretion stimulation in assay [6] was 0.2% (inactive). Further, the viability decrease in assay [7] was 0.3% (inactive). Moreover, the tube area decrease in assay [8] was -10.1% (inactive). Besides, in assay [9], the GLP1 secretion stimulation is -0.8% (inactive). The inhibition of viability in assay [10] was 6% (inactive). Moreover, the viability decrease (inhibition) in assay [11] is 20.4% (inactive); in assay [12] it was -2.35% (inactive). Besides, the remaining NAD in assay [15] was 10 nM (inactive). The luciferase signal in [16] is 96 AU (inactive). In addition, in assay [17], the log fold change Tl+ flux is 0.0321 (inactive).

The record behind these values is PubChem BioAssay.
